Experiment [1] in a line: antimalarial activity against Dd2 strain (AID 2302;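 active = growth inhibition above 50% at the single 2 µM test dose, taken to imply half-maximal potency below 2 µM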;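 note: 0% = DMSO untreated growth and 100% = chloroquine plus artemisinin killed control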). The settings on record: P. falciparum Dd2 in RBCs, LDH growth readout, 72 h; at 2 µM; hits give high values.
Experiment [2] can be described thus: human hepatoma cell viability loss – ATP luminescence, cytotoxicity control for P. falciparum antimalarial project, primary screen (AID 2303;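 active = inhibition above 50%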;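 note: 0% = DMSO wells and 100% = digitonin-killed cells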). The settings on record: HepG2 viability, 24-48 h, at 10 µM, hits give high values.
Experiment [3] concerns the target L-lactate dehydrogenase (Plasmodium falciparum (isolate CDC / Honduras)) (UniProt Q27743). In words: PfLDH activity inhibition – cell lysate, 3D7 strain, counter-screen for P. falciparum growth inhibition project (AID 2304).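 Note: 0% = vehicle and 100% = reference inhibitor.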 The settings on record: P. falciparum 3D7 crude extract, LDH APAD/NBT absorbance; at 2 µM; hits give high values. In general terms: The purpose of a counterscreen is to sort out artefacts and off-target activity.

Experiment [4] can be described thus: inhibition of 3D7 malaria parasite growth – strain 3D7 (AID 2306).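 Note: 0% = DMSO wells and 100% = chloroquine plus artemisinin control wells.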 The following applies: P. falciparum 3D7 erythrocytic growth, LDH absorbance, 72 h; at 2 µM; hits give high values.
Experiment [5] concerns the target Calcium-dependent protein kinase 1 (Plasmodium falciparum (isolate 3D7)) (UniProt P62344). In words: PfCDPK1 kinase inhibitors, biochemical, TCAMS library (AID 1159585; cut-off not given, nearly all actives have IC50 up to about 0.98 µM;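 note: inhibitors leave more ATP so luminescence rises with inhibition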). The following applies: recombinant PfCDPK1, Kinase-Glo ATP depletion luminescence. For orientation: Kinase-Glo measures the ATP left after a reaction by luminescence.
The target in experiment [6] is Plasmodium falciparum protein kinase 6 (PK6, PF3D7_1337100) (UniProt Q8IDW1). Nature of the experiment: PfPK6 kinase inhibitors, biochemical, TCAMS library (AID 1159586). The settings on record: recombinant PfPK6, Kinase-Glo ATP depletion luminescence.
The target in experiment [7] is Protein kinase 7 (PK7), Plasmodium falciparum 3D7 (PF3D7_0213400) (UniProt Q7YTF7). In words: inhibition of Plasmodium PK7 catalytic activity – biochemical, TCAMS antimalarial set, Kinase-Glo luminescence (AID 1159587). The following applies: recombinant PfPK7, Kinase-Glo ATP depletion luminescence.
Experiment [8] concerns the target Calcium-dependent protein kinase 4 (Plasmodium falciparum (isolate 3D7)) (UniProt Q8IBS5). Nature of the experiment: PfCDPK4 kinase inhibitors, biochemical, TCAMS library (AID 1159588; cut-off not given, nearly all actives have IC50 up to about 0.91 µM). The settings on record: recombinant PfCDPK4, Kinase-Glo ATP depletion luminescence.

Unmarked numbers belong to inactive results. For some of these results: Measured potencies and affinities stand elsewhere. The source made the active and inactive calls. Unless noted, the rule behind the calls is not given here.

Sequence of Protein kinase 7 (PK7), Plasmodium falciparum 3D7 (PF3D7_0213400) (Q7YTF7 1-343): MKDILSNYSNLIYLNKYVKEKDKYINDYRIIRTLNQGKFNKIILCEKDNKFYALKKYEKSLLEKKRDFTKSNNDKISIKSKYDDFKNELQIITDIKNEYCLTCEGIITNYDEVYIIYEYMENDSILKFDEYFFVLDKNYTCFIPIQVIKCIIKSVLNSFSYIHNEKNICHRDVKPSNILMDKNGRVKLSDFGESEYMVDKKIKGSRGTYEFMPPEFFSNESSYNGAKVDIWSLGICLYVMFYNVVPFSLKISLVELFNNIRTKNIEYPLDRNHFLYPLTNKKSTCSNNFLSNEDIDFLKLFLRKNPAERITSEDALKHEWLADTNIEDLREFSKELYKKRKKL
Sequence of Plasmodium falciparum protein kinase 6 (PK6, PF3D7_1337100) (Q8IDW1 1-305): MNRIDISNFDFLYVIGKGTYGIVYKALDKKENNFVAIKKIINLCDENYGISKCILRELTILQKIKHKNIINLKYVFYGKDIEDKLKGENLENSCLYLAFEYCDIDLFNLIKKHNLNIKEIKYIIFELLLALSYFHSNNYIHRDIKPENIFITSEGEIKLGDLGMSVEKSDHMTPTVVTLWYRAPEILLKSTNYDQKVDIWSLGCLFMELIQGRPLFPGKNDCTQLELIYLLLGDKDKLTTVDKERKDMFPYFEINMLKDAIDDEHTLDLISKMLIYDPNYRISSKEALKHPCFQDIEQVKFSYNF
Sequence of Calcium-dependent protein kinase 1 (Plasmodium falciparum (isolate 3D7)) (P62344 whole entry, looked up): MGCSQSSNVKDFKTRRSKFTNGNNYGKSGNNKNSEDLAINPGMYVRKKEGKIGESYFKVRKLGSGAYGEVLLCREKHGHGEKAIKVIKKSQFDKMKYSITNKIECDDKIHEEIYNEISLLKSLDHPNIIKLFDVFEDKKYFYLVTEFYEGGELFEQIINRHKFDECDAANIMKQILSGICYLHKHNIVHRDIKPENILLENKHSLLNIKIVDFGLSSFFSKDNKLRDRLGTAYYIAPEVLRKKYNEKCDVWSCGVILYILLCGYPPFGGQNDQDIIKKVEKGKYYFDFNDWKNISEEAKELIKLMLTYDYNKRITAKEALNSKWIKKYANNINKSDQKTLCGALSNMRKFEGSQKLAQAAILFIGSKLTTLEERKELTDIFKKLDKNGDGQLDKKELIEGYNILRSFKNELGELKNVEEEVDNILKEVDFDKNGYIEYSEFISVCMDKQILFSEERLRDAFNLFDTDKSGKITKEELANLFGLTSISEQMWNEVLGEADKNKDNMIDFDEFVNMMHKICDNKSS
Sequence of Calcium-dependent protein kinase 4 (Plasmodium falciparum (isolate 3D7)) (Q8IBS5 whole entry, looked up): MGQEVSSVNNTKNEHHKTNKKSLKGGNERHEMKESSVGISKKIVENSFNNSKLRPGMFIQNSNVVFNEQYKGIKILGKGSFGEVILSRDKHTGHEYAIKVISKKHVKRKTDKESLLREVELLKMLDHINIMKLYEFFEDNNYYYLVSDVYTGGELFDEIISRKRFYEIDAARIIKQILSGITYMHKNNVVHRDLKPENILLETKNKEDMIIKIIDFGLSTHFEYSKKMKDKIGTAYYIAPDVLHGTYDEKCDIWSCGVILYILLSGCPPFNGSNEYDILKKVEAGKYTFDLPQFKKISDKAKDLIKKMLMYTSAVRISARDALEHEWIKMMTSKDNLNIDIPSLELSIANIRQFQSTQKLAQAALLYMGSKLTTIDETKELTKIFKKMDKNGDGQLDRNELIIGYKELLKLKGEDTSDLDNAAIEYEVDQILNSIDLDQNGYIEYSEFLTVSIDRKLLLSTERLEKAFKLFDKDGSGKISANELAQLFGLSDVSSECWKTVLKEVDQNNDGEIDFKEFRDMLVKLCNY
Sequence of L-lactate dehydrogenase (Plasmodium falciparum (isolate CDC / Honduras)) (Q27743 whole entry, looked up): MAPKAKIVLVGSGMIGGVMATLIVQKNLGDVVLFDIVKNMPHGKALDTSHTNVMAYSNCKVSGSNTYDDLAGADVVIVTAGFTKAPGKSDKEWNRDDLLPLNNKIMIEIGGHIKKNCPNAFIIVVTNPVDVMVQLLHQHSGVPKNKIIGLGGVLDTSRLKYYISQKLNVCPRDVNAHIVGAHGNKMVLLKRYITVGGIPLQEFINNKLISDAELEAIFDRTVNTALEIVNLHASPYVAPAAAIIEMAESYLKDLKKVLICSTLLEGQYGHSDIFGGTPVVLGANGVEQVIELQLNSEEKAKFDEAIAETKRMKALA

For orientation: inhibition means the change of the read-out against control, counted positive when it falls. As for `O=S(=O)(Nc1cc2c(cc1O)CCNCC2)c1ccc(-c2ccc(Cl)cc2)cc1`, the growth inhibition in experiment [1] is 0%; in experiment [4], 99% (active). The inhibition in experiment [2] was 10%; in experiment [3], 3%. Besides, the outcome in experiment [5], in experiment [6], in experiment [7] and in experiment [8] was inactive.

Take `O=C(/C=C/c1ccc(Cl)c(Cl)c1)NCCCCCN1CCC(CCNC(=O)c2snnc2-c2ccccc2)CC1`: the growth inhibition in experiment [1] is 1%; in experiment [4], 89% (active). Besides, the inhibition is 54% (active) in experiment [2] and -2% in experiment [3]. For the same molecule, the outcome in experiment [5], in experiment [6], in experiment [7] and in experiment [8] was inactive.

With `Cc1cc2c(cc1Cl)N(C(=O)Nc1cc(F)cc(-c3cncnc3)c1)CC2`, the growth inhibition is 59% (active) in experiment [1] and 96% (active) in experiment [4]. In addition, the inhibition in experiment [2] is -4%; in experiment [3], -6%. Further, the outcome in experiment [5], in experiment [6], in experiment [7] and in experiment [8] was inactive.

Turning to `COc1cc(NC(=O)N2CCOC(CCN3CCC(c4ccccc4)CC3)(c3ccc(Cl)c(Cl)c3)C2)cc(OC)c1OC` (stereo not given), the values for the growth inhibition in experiment [1] and in experiment [4] were 73% (active) and 93% (active), respectively. Further, the inhibition in experiment [2] is 15%; in experiment [3], -2%. The outcome in experiment [5], in experiment [6], in experiment [7] and in experiment [8] was inactive.

As to `CC(C)CNCc1cccc(-c2ccc(CN(CCCN3CCN(C)CC3)C(=O)/C=C/c3ccccc3)cc2)c1`, the growth inhibition in experiment [1] was 90% (active); in experiment [4], 92% (active). The inhibition is 48% in experiment [2] and -2% in experiment [3]. For the same molecule, the result in experiment [5], in experiment [6], in experiment [7] and in experiment [8] was inactive.

For the molecule `O=C(Nc1cccc(Cl)c1)N[C@H]1CCN(Cc2ccc(OCCCN3CCCCC3)cc2)C1`, the growth inhibition in experiment [1] is -3%; in experiment [4], 99% (active). Moreover, the inhibition in experiment [2] was 15%; in experiment [3] it was 1%. Further, the result in experiment [5], in experiment [6], in experiment [7] and in experiment [8] was inactive.

Consider `Cc1ccccc1Cn1c(CN2CCC(C(=O)NC3CC3)CC2)cc2ccccc21`, for which the growth inhibition in experiment [1] is 96% (active); in experiment [4], 97% (active). For the same molecule, the inhibition was 7% in experiment [2] and -2% in experiment [3]. In addition, the result in experiment [5], in experiment [6], in experiment [7] and in experiment [8] was inactive.

As for `CC(=O)c1ccc(O)c(CC(O)CO)c1` (stereo not given), the figures for the growth inhibition in experiment [1] and in experiment [4] were -1% and 100% (active), respectively. The figures for the inhibition in experiment [2] and in experiment [3] were 3% and 4%, respectively. Also, the result in experiment [5], in experiment [6], in experiment [7] and in experiment [8] was inactive.

As to `Cc1ccccc1N1CCN(c2ncc(C(=O)NC3CC3)cc2Cl)CC1`, the figures for the growth inhibition in experiment [1] and in experiment [4] were 96% (active) and 91% (active), respectively. Further, the inhibition in experiment [2] is 23%; in experiment [3], -2%. Moreover, the result in experiment [5], in experiment [6], in experiment [7] and in experiment [8] was inactive.

As for `Nc1nc(Nc2cccc(Cl)c2)ncc1C(=O)NCc1ccncc1`, the growth inhibition in experiment [1] is 29%; in experiment [4] it was 98% (active). In addition, the inhibition is 3% in experiment [2] and -5% in experiment [3]. In addition, the outcome in experiment [5], in experiment [6], in experiment [7] and in experiment [8] was inactive.

In the case of `CO/C(=C/C=C/c1cc2cc(Cl)c(Cl)cc2[nH]1)C(=O)NC1CC(C)(C)N(C)C(C)(C)C1`, the growth inhibition is 85% (active) in experiment [1] and 99% (active) in experiment [4]. Further, the inhibition in experiment [2] is 58% (active); in experiment [3] it was -12%. Also, the outcome in experiment [5], in experiment [6], in experiment [7] and in experiment [8] was inactive.

Take `COc1cccc(C(=O)Nc2nc3c(s2)CCN(Cc2ccccc2N2CCNCC2)CC3)c1`: the growth inhibition is 11% in experiment [1] and 89% (active) in experiment [4]. Further, the inhibition in experiment [2] is 7%; in experiment [3], -6%. Further, the result in experiment [5], in experiment [6], in experiment [7] and in experiment [8] was inactive.

As for `Cc1cc(N2CCN(C)CC2)nc2ccc(NC(=O)Cc3cccc(C(F)(F)F)c3)cc12`, the growth inhibition was 51% (active) in experiment [1] and 99% (active) in experiment [4]. For the same molecule, the inhibition in experiment [2] is 26%; in experiment [3], 3%. For the same molecule, the result in experiment [5], in experiment [6], in experiment [7] and in experiment [8] was inactive.

`CCCCCCn1c(Sc2ccc(C#N)c([N+](=O)[O-])c2)nnc1-c1cccs1`: the growth inhibition in experiment [1] was 60% (active); in experiment [4], 97% (active). Moreover, the inhibition was 26% in experiment [2] and -4% in experiment [3]. Besides, the result in experiment [5], in experiment [6], in experiment [7] and in experiment [8] was inactive.

In the case of `CN1CCC(NCc2cccc(-c3ccc(S(=O)(=O)NCc4ccccc4)cc3)c2)CC1`, the growth inhibition is 93% (active) in experiment [1] and 100% (active) in experiment [4]. Further, the inhibition in experiment [2] is 61% (active); in experiment [3], 0%. Further, the result in experiment [5], in experiment [6], in experiment [7] and in experiment [8] was inactive.

On to `CCCNC[C@@H](O)[C@H](Cc1ccccc1)NC(=O)c1cc(NCC)cc(N2CCCC2=O)c1`, for which the growth inhibition is 76% (active) in experiment [1] and 100% (active) in experiment [4]. Further, the inhibition in experiment [2] is -9%; in experiment [3] it was 1%. In addition, the outcome in experiment [5], in experiment [6], in experiment [7] and in experiment [8] was inactive.

Turning to `COc1ccc(NC(=O)/C=C/c2ccccc2Cl)cc1OCCN1CCC(O)(c2ccc(Cl)c(C(F)(F)F)c2)CC1`, the results for the growth inhibition in experiment [1] and in experiment [4] were 9% and 101% (active), respectively. Besides, the inhibition in experiment [2] was 37%; in experiment [3], -1%. Moreover, the result in experiment [5], in experiment [6], in experiment [7] and in experiment [8] was inactive.

On to `COc1ccc(NS(=O)(=O)c2cc(NC(=O)Cn3ccccc3=O)ccc2N2CCCCC2)cc1`, for which the growth inhibition in experiment [1] was 83% (active); in experiment [4], 92% (active). Further, the inhibition is 20% in experiment [2] and 1% in experiment [3]. Further, the result in experiment [5], in experiment [6], in experiment [7] and in experiment [8] was inactive.

For `C=CCOC(=O)N1CCC(CNCc2cccc(-c3cccc(-c4nc5ccccc5[nH]4)c3)c2)C1` (stereo not given), the growth inhibition is 46% in experiment [1] and 100% (active) in experiment [4]. For the same molecule, the values for the inhibition in experiment [2] and in experiment [3] were 16% and -3%, respectively. Also, the outcome in experiment [5], in experiment [6], in experiment [7] and in experiment [8] was inactive.

Turning to `O=C(N[C@@H](Cc1cc(F)cc(F)c1)[C@H](O)CNCc1cccc(C(F)(F)F)c1)c1cc(C2CCCC2)cc(N2CCCC2=O)c1`, the figures for the growth inhibition in experiment [1] and in experiment [4] were 45% and 95% (active), respectively. The inhibition in experiment [2] was 37%; in experiment [3] it was -3%. Further, the result in experiment [5], in experiment [6], in experiment [7] and in experiment [8] was inactive.

(Values after PubChem BioAssay.)
